Where “and” joins values, the source holds several entries; their conditions need not be identical. Identical values can stand only once. Screen size: about 5,500 compounds; about 2,000 (36%) were called active. Another 18% or so got no clear call; they are omitted. No stated cut-off is given here; in the data, active means normalized growth mostly below about 0.91 (no sharp cut-off); inconclusive means no clear call, values can overlap the other calls; inactive means mostly above about 0.92. The list shows a part of the results.
Assay: chemical genetic growth profiling, strain panel (AID 1159580);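 further: tested at 20 µM; growth read once vehicle control cultures reached saturation at 30 °C; 1 = growth at the plate median or of vehicle wells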
Conditions: S. cerevisiae deletion strains, growth OD

Measured: normalized growth

COc1ccc2c(c1)CCC1C2CC[C@@]2(C)C1CC[C@@H]2O (some centres not stated)
inactive: locus YAL021C, strain ccr4, stronger effect = lower value 0.959 | locus YAL030W, strain snc1, stronger effect = lower value 0.959 | locus YBR021W, strain FUR4, stronger effect = lower value 1.04 | locus YBR171W, strain sec66, stronger effect = lower value 0.94 | locus YBR229C, strain ROT2, stronger effect = lower value 0.982 | locus YBR231C, strain swc5, stronger effect = lower value 0.978 | locus YCR088W, strain abp1, stronger effect = lower value 0.937 | locus YDL005C, strain med2, stronger effect = lower value 0.983 | locus YDL040C, strain nat1, stronger effect = lower value 0.96 | locus YDL101C, strain DUN1, stronger effect = lower value 0.899 | locus YDL185W, strain tfp1, stronger effect = lower value 0.961 | locus YDR001C, strain nth1, stronger effect = lower value 0.965 | locus YDR069C, strain doa4, stronger effect = lower value 1.01 | locus YDR150W, strain NUM1, stronger effect = lower value 0.944 | locus YDR195W, strain ref2 0.953 | locus YDR334W, strain swr1, stronger effect = lower value 1 | locus YDR388W, stronger effect = lower value 0.936 | locus YEL037C, strain rad23, stronger effect = lower value 0.966 | locus YER016W, strain bim1, stronger effect = lower value 0.957 | locus YER111C, strain swi4, stronger effect = lower value 0.939 | locus YFR010W, strain ubp6, stronger effect = lower value 0.974 | locus YGL167C, strain pmr1, stronger effect = lower value 0.965 | locus YHR013C, strain ard1, stronger effect = lower value 1.04 | locus YHR027C, strain rpn1, stronger effect = lower value 0.977 | locus YHR079C, strain IRE1, stronger effect = lower value 0.872 | locus YHR094C, strain hxt1, stronger effect = lower value 0.951 | locus YIL073C, strain SPO22, stronger effect = lower value 0.727 | locus YJL092W, strain hpr5, stronger effect = lower value 0.934 | locus YJL115W, strain asf1, stronger effect = lower value 0.987 | locus YJL134W, strain LCB3, stronger effect = lower value 0.989 | locus YJL154C, strain vps35, stronger effect = lower value 0.986 | locus YJL168C, strain set2, stronger effect = lower value 0.943 | locus YJR066W, strain TOR1, stronger effect = lower value 0.907
0.36 (active) and 0.884 (inactive): locus YHR030C, strain SLT2, stronger effect = lower value
active: locus YAL013W, strain DEP1, stronger effect = lower value 0.82 | locus YAL026C, strain drs2, stronger effect = lower value 0.682 | locus YBL061C, strain skt5, stronger effect = lower value 0.889 | locus YBR009C, strain hhf1, stronger effect = lower value 0.76 | locus YBR023C, strain chs3, stronger effect = lower value 0.852 | locus YBR279W, strain paf1, stronger effect = lower value 0.884 | locus YCL011C, strain gbp2, stronger effect = lower value 0.813 | locus YCL016C, strain dcc1, stronger effect = lower value 0.862 | locus YCL029C, strain bik1, stronger effect = lower value 0.884 | locus YCL061C, strain MRC1, stronger effect = lower value 0.854 | locus YCL069W, strain vba3, stronger effect = lower value 0.898 | locus YDL035C, strain GPR1, stronger effect = lower value 0.728 | locus YDL074C, strain BRE1, stronger effect = lower value 0.514 | locus YDL134C, strain PPH21, stronger effect = lower value 0.799 | locus YDL192W, strain arf1, stronger effect = lower value 0.502 | locus YDR101C, strain arx1, stronger effect = lower value 0.811 | locus YDR137W, strain rgp1, stronger effect = lower value 0.578 | locus YDR159W, strain sac3, stronger effect = lower value 0.746 | locus YDR162C, strain NBP2, stronger effect = lower value 0.405 | locus YDR297W, strain sur2, stronger effect = lower value 0.915 | locus YDR318W, strain mcm21, stronger effect = lower value 0.7 | locus YDR335W, strain msn5, stronger effect = lower value 0.872 | locus YDR392W, strain spt3, stronger effect = lower value 0.239 | locus YDR502C, strain sam2, stronger effect = lower value 0.757 | locus YEL003W, strain gim4, stronger effect = lower value 0.842 | locus YEL061C, strain CIN8 (second series), stronger effect = lower value 0.893 | locus YEL061C, strain CIN8, stronger effect = lower value 0.825 | locus YER015W, strain faa2, stronger effect = lower value 0.86 | locus YER110C, stronger effect = lower value 0.875 | locus YER155C, strain BEM2 (second series), stronger effect = lower value 0.686 | locus YER155C, strain BEM2, stronger effect = lower value 0.676 | locus YER167W, strain BCK2, stronger effect = lower value 0.653 | locus YGL078C, strain dbp3, stronger effect = lower value 0.783 | locus YGL086W, strain mad1, stronger effect = lower value 0.75 | locus YGL173C, strain kem1, stronger effect = lower value 0.885 | locus YGL227W, strain vid30, stronger effect = lower value 0.903 | locus YGL240W, strain doc1, stronger effect = lower value 0.855 | locus YGL248W, strain PDE1, stronger effect = lower value 0.844 | locus YGL253W, strain hxk2, stronger effect = lower value 0.786 | locus YGR078C, strain PAC10, stronger effect = lower value 0.659 | locus YGR135W, strain pre9, stronger effect = lower value 0.731 | locus YGR229C, strain SMI1, stronger effect = lower value 0.407 | locus YGR252W, strain gcn5, stronger effect = lower value 0.47 | locus YHR079C, strain IRE1 (second series), stronger effect = lower value 0.787 | locus YHR129C, strain ARP1, stronger effect = lower value 0.753 | locus YHR142W, strain chs7, stronger effect = lower value 0.628 | locus YHR200W, strain rpn10, stronger effect = lower value 0.817 | locus YIL066C, strain RNR3, stronger effect = lower value 0.625 | locus YIL125W, strain kgd1, stronger effect = lower value 0.822 | locus YIR030C, strain dcg1, stronger effect = lower value 0.902 | locus YJL095W, strain BCK1 (second series), stronger effect = lower value 0.833 | locus YJL095W, strain BCK1, stronger effect = lower value 0.363 and 0.882 | locus YJL129C, strain trk1, stronger effect = lower value 0.804 | locus YJL164C, strain tpk1, stronger effect = lower value 0.812 | locus YJL166W, strain qcr8, stronger effect = lower value 0.775 | locus YJL187C, strain SWE1 (second series), stronger effect = lower value 0.818 | locus YJL187C, strain SWE1, stronger effect = lower value 0.898 | locus YJR043C, strain POL32, stronger effect = lower value 0.698

— PubChem BioAssay AID1159580 (chemical genetic matrix, 2015)
